# Measured values: PMC7862700, “An all-to-all approach to the identification of sequence-specific readers for epigenetic DNA modifications on cytosine”
# Tests used:
# Experiment in all cases: DAPPL (digital affinity profiling via proximity ligation, sequencing); 10 mM Tris-HCl pH 7.5, 50 mM NaCl, 1 mM DTT, 4% glycerol, room temperature, 30 min; GST-TFs on glutathione beads, 16-mer random dsDNA library, 0.1% formaldehyde crosslink after washing; high values mean tight binding
# Details in all cases: protein: recombinant; tags: N-terminal GST; dsDNA, one strand shown
# [1] = biological target: T1, ELK1 (Homo sapiens, UniProt P19419 1-428)
# T1 sequence: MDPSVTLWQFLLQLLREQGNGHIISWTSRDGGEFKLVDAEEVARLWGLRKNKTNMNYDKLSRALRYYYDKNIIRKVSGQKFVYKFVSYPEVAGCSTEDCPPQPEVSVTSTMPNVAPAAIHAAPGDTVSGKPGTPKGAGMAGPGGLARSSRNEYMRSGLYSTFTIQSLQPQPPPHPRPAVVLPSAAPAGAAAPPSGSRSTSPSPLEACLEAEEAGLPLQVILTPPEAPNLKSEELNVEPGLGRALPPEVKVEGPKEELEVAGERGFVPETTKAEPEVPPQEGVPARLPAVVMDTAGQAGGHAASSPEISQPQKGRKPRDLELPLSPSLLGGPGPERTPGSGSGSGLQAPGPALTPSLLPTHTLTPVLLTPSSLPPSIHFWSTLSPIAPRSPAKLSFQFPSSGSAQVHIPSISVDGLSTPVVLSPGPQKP
# Outline: (§1)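 Binding signal is each hexamer's read frequency for a factor divided by its frequency in the tag-only sample. The factors were GST-fused human transcription factors from yeast, captured on glutathione beads, DNA-barcoded and pooled with that sample. Pools were incubated with 200 nmole of a random double-stranded 16-mer DNA library in Tris/NaCl/DTT/glycerol buffer at room temperature for 30 min, then washed, crosslinked with 0.1% formaldehyde, proximity-ligated with BsaI/T4 ligase (1 h, 37 °C), PCR-amplified and sequenced on an Illumina NextSeq500.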
# [2] = biological target: T2, GABPA (Homo sapiens, UniProt Q06546 1-454)
# T2 sequence: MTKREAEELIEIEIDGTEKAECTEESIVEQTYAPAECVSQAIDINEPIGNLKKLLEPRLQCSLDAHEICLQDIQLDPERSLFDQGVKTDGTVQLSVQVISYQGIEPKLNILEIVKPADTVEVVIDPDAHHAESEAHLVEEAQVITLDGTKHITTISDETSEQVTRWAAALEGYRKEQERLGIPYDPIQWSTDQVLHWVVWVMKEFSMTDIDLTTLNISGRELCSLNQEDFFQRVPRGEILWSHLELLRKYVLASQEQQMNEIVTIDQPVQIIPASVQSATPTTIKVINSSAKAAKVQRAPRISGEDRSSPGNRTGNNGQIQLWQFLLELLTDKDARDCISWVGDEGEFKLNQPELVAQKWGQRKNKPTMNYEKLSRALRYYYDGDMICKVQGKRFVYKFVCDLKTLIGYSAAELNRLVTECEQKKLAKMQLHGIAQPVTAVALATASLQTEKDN
# Outline: as §1
# [3] = biological target: ELF1 (Homo sapiens, UniProt P32519 1-619)
# Outline: as §1
# [4] = biological target: SPIB (Homo sapiens, UniProt Q01892 1-262)
# Outline: as §1
# [5] = biological target: T3, FEV (Homo sapiens, UniProt Q99581 1-238)
# T3 sequence: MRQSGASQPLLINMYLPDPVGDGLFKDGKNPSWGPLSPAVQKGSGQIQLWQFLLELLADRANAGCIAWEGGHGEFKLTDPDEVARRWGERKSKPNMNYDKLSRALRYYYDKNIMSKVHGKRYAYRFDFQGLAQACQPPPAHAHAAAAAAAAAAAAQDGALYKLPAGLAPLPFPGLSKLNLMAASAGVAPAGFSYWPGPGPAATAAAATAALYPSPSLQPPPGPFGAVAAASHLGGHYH
# Outline: as §1
# [6] = biological target: ETV5 (Homo sapiens, UniProt P41161 1-510)
# Outline: as §1
# [7] = biological target: ELF4 (Homo sapiens, UniProt Q99607 1-663)
# Outline: as §1
# [8] = biological target: T4, ELK4 (Homo sapiens, UniProt P28324-2 1-405)
# T4 sequence: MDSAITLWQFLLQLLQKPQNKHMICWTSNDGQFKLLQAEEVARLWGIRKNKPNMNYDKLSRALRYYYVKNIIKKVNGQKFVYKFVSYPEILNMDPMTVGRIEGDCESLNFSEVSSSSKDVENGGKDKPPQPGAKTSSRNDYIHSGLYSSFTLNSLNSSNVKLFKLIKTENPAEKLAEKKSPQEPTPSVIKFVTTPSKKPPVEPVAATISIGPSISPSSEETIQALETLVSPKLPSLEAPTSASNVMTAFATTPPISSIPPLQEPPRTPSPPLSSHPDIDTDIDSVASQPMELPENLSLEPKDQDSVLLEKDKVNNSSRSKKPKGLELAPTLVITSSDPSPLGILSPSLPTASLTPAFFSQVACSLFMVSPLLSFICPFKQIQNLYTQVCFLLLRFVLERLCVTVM
# Outline: as §1
# [9] = biological target: ETV1 (Homo sapiens, UniProt P50549 1-477)
# Outline: as §1
# [10] = biological target: T5, ERF (Homo sapiens, UniProt P50548 1-548)
# T5 sequence: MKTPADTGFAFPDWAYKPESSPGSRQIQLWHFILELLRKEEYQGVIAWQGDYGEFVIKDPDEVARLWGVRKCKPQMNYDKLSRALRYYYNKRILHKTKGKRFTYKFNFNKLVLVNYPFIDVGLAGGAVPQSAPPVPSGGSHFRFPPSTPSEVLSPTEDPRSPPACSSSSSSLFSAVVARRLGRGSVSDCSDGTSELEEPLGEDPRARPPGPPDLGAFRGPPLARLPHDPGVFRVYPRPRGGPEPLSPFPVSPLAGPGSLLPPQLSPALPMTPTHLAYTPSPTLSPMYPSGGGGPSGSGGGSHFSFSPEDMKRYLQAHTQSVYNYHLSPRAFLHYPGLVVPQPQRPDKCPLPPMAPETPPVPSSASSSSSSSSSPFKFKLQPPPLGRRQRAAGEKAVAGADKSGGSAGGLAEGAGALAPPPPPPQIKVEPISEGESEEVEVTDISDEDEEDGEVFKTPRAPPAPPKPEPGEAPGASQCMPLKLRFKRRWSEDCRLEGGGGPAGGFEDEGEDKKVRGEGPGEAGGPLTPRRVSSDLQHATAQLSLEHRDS
# Outline: as §1
# [11] = biological target: T6, ETV3L (Homo sapiens, UniProt Q6ZN32 1-361)
# T6 sequence: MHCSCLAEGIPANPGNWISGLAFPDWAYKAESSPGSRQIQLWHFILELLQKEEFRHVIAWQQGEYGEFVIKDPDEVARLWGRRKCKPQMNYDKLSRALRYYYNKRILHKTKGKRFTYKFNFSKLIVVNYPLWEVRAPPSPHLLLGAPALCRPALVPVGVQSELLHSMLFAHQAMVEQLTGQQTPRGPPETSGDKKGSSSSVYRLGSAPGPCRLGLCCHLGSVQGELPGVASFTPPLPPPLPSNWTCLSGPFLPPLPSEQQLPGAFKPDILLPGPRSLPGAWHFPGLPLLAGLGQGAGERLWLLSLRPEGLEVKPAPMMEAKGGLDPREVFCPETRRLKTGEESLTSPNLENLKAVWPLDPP
# Outline: as §1
# [12] = biological target: T7, ETV7 (Homo sapiens, UniProt Q9Y603 1-341)
# T7 sequence: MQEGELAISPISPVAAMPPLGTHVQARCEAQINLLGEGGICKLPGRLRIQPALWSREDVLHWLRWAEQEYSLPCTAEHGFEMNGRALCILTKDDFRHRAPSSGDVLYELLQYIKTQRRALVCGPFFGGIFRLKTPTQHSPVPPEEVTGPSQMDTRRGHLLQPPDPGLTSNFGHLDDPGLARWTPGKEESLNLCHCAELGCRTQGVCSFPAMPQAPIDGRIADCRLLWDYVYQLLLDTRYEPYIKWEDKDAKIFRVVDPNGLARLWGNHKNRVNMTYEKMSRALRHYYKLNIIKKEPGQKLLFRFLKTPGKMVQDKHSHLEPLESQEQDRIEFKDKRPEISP
# Outline: as §1
# Chain of SPIB (Q01892 whole entry): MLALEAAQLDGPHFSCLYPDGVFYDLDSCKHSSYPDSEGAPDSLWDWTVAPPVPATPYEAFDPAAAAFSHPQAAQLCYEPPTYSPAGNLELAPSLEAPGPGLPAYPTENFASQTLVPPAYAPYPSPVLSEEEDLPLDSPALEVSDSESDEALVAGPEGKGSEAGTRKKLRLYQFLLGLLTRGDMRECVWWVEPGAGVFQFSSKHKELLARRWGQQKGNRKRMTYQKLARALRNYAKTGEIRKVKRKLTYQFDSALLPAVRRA
# Chain of ELF4 (Q99607 whole entry): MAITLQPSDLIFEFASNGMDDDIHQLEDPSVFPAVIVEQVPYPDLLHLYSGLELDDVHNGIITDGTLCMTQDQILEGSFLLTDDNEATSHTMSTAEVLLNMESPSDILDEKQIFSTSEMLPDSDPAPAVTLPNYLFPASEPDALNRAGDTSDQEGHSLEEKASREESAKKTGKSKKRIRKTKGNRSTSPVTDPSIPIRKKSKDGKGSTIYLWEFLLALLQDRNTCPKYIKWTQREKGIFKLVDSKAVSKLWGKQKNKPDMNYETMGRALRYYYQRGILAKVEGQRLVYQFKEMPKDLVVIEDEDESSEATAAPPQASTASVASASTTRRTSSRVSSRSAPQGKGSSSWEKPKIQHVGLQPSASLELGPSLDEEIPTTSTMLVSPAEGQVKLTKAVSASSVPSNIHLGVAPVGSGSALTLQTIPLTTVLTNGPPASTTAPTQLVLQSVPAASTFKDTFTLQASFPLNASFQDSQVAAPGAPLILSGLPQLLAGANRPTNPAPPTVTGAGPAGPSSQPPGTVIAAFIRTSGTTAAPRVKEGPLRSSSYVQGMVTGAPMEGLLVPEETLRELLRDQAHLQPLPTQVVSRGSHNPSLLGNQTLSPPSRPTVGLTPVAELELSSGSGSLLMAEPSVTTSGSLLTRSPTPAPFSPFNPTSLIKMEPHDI
# Chain of ETV1 (P50549 whole entry): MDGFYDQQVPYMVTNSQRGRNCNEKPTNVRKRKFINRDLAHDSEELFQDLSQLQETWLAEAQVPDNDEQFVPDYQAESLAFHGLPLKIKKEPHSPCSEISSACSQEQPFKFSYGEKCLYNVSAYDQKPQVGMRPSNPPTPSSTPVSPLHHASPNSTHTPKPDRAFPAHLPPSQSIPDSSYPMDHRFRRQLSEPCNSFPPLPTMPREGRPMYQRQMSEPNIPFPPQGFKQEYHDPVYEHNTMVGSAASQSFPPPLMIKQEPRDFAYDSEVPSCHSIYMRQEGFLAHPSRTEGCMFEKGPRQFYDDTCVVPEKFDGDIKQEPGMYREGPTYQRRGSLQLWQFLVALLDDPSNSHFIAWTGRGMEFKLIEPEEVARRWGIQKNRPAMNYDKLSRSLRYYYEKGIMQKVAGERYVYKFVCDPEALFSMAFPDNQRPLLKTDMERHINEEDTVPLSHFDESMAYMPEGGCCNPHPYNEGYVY
# Chain of ETV5 (P41161 whole entry): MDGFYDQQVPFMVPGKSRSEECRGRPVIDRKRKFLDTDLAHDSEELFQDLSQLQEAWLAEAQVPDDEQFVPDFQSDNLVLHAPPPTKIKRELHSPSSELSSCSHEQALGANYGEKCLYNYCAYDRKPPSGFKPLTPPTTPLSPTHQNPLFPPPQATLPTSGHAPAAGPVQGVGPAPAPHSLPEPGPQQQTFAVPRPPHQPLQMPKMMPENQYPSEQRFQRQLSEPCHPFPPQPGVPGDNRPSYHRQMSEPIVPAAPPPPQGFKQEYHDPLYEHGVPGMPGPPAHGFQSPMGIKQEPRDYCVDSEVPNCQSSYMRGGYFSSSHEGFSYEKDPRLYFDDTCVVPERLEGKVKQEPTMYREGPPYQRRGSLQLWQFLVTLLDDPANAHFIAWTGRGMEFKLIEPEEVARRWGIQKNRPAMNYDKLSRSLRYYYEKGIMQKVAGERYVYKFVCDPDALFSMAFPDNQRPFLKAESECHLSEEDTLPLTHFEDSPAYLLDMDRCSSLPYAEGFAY
# Chain of ELF1 (P32519 whole entry): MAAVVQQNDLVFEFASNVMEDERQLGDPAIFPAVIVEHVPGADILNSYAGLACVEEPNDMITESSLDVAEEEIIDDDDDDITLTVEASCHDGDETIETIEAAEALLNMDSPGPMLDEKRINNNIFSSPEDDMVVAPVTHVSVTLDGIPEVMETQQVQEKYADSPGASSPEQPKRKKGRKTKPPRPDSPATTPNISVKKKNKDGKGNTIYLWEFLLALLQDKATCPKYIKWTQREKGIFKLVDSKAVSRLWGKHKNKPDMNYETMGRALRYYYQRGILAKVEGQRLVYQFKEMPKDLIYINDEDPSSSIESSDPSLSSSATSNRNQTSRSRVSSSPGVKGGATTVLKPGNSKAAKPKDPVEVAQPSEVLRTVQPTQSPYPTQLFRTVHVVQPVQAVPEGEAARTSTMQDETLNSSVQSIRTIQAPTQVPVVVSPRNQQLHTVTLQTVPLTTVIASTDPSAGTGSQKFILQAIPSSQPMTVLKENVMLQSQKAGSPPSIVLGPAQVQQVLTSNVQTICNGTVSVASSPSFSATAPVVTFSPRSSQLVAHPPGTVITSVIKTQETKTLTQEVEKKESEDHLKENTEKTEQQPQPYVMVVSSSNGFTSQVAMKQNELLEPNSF
sequence,measurement,setting,value
CAGCCT,binding signal,[1],"1.11 fold enrichment (6-mer frequency, TF over GST control)"
same,binding signal,[2],"1.09 fold enrichment (6-mer frequency, TF over GST control)"
same,binding signal,[3],"1.06 fold enrichment (6-mer frequency, TF over GST control)"
same,binding signal,[4],"1.09 fold enrichment (6-mer frequency, TF over GST control)"
same,binding signal,[5],"1.02 fold enrichment (6-mer frequency, TF over GST control)"
same,binding signal,[6],"1.04 fold enrichment (6-mer frequency, TF over GST control)"
same,binding signal,[7],"1.12 fold enrichment (6-mer frequency, TF over GST control)"
same,binding signal,[8],"1.01 fold enrichment (6-mer frequency, TF over GST control)"
same,binding signal,[9],"1.02 fold enrichment (6-mer frequency, TF over GST control)"
same,binding signal,[10],"1.1 fold enrichment (6-mer frequency, TF over GST control)"
same,binding signal,[11],"1.02 fold enrichment (6-mer frequency, TF over GST control)"
same,binding signal,[12],"1.13 fold enrichment (6-mer frequency, TF over GST control)"
